The campaign covered roughly 2,200 compounds. About 480 (22%) were called active. How the calls were made is not given here. A selection follows. Results with a measured potency or affinity are listed apart.

The nature of the assay: S. Typhimurium GFP fluorescence modified counterscreen for PhoP regulon inhibitor project dose response (AID 1981). The following applies: 4 h; series mostly up to 150 µM.
Regarding `COc1ccccc1N1CCN(c2ccc(-c3ccccc3)nn2)CC1`, the compound was called inactive.

On to `Cc1ccccc1Nc1nnc(SCC(=O)NC2CCCc3ccccc32)s1` (configuration not stated), for which the outcome was inactive.

Take `Cc1[nH]nc2c1C(c1cc(Br)cs1)C(C#N)=C(N)O2` (configuration not stated): the call was inactive.

For the compound `CCCOc1ccc(Cn2cnc3ccccc32)cc1`, the outcome was inactive.

Regarding `O=C(OCC1COc2ccccc2O1)c1ccccc1F` (configuration not stated), the call was inactive.

Turning to `CN(C)CCOC(=O)Cc1ccc(Cl)cc1`, the compound was called inactive.

With `CC(=O)N(Cc1ccc(Cl)cc1)c1cnccn1`, the outcome was inactive.

In the case of `C/C(Nc1ccc(F)cc1)=C(/C#N)C(N)=O`, the compound was called inactive.

As for `Cc1ccc2c(c1)cc(CN(Cc1ccc3c(c1)OCO3)C(=O)c1cnccn1)c1nnnn12`, the result was inactive.

As to `Cc1nnc(NC(=O)CSc2ncnc3scc(-c4ccccc4)c23)s1`, the call was inactive.

Consider `O=C(CSc1nnnn1-c1ccccc1)CC(=O)Nc1ccc(Cl)cc1`, for which the compound was classed as inactive.

For `O=C(CSc1nnc2c(Cl)cc(Cl)cn12)NC1CCS(=O)(=O)C1` (configuration not stated), the compound was classed as inactive.

`COc1ccc(/C=C2\CN(Cc3ccccc3)C/C(=C\c3ccc(OC)cc3)C2=O)cc1`: the result was inactive.

Turning to `Cc1cccc(C)c1NC(=O)CSc1nnc(NC(=O)CN2CCOCC2)s1`, the compound was called inactive.

Take `Cc1cc(C(=O)N/N=C/C=C/c2ccc3c(c2)OCO3)n[nH]1`: the compound was called inactive.

In the case of `O=C(N/N=C/c1cccn1-c1ccc([N+](=O)[O-])cc1)C(O)c1ccccc1` (configuration not stated), the compound was classed as inactive.

For the compound `Cc1cc(C(=O)N/N=C/c2cccc([N+](=O)[O-])c2O)n[nH]1`, the result was inactive.

As for `CN(C)C(=O)c1cn(N(C)c2ncc(C(F)(F)F)cc2Cl)c(=O)c2ccccc12`, the call was inactive.

With `Cc1ccc(-c2cc(-c3ccc(Cl)cc3)c(C#N)c(N)n2)o1`, the outcome was inactive.

For the compound `CC(=O)c1cccc(NC(=O)NCc2ccco2)c1`, the compound was called inactive.

Regarding `Nc1nc(-c2ccc(Br)cc2)cs1`, the result was inactive.

For `COc1ccc(-c2cc(N3CCCC3)n3ncnc3n2)cc1`, the compound was classed as inactive.

For the compound `Cc1ccccc1NC(=S)N(CCCN1CCOCC1)Cc1ccccn1`, the result was inactive.

For the compound `CCn1c(Cc2c(C)[nH]c3ccccc23)n[nH]c1=S`, the call was inactive.

Turning to `O=c1[nH]c2ccccc2n1C1=CCCC1`, the call was inactive.

For the compound `Cc1cccc(C)c1NC(=O)CCCSc1nnc(-c2ccc(Cl)cc2)n1-c1ccccc1`, the call was inactive.

For `COc1ccccc1-c1cc(C(=O)Nc2cc(C)nn2-c2ccccc2)no1`, the result was inactive.

As for `Cc1ccc(-n2nc(-c3ccc(N)cc3)cc2N)cc1`, the outcome was inactive.

In the case of `O=C(OCC(=O)c1ccccc1Cl)c1cnccn1`, the outcome was inactive.

For the compound `O=C(c1cc2ncc(Br)cn2n1)N1CCOCC1`, the outcome was inactive.

Turning to `Cc1[nH]c2ccccc2c1C(O)CN1CCN(c2cccc(C(F)(F)F)c2)CC1` (configuration not stated), the result was inactive.

As for `COc1cc(C2Nc3cccc4cccc(c34)N2)cc(OC)c1OC(C)=O`, the compound was called inactive.

For `CC(=O)Oc1c2occc2cc2ccc(=O)oc12`, the compound was called inactive.

Consider `O=C(NCCNS(=O)(=O)c1cccc(C(F)(F)F)c1)c1cc(OCC(F)(F)F)ccc1OCC(F)(F)F`, for which the compound was called inactive.

Take `O=c1c(Br)c(Br)cnn1-c1ccccc1`: the call was inactive.

For the compound `CCCOC(=O)C(C)n1cnc2sc(C)c(C)c2c1=O` (configuration not stated), the call was inactive.

Turning to `S=C(Nc1ccccc1)Nc1nc2ccccc2n1CCOc1ccc(Cl)cc1`, the compound was called inactive.

With `COc1ccc(C(=O)C(CO)Oc2ccccc2OC)cc1OC` (configuration not stated), the compound was classed as inactive.

For the compound `Clc1ccc(OCCn2cnc3ccccc32)cc1`, the compound was called inactive.

Consider `COc1ccccc1OCc1ccc(C(=O)N2CCN(C(=O)c3ccco3)CC2)cc1`, for which the outcome was inactive.

Turning to `COc1ccc(OCCSc2nnc3sc4ccccc4n23)cc1`, the result was inactive.

Turning to `Cc1ccc(OCc2nc3ccccc3[nH]2)cc1`, the result was inactive.

On to `COC(=O)Cn1c(C)nc2ccccc21`, for which the result was inactive.

As for `CCOC(=O)CCC(NC(=O)c1ccc(NCN2C(=O)CCC2=O)cc1)C(=O)OCC` (configuration not stated), the outcome was inactive.

Consider `CC(=O)c1c(C)nc(-c2ccc(Cl)cc2)nc1N=CN(C)C`, for which the compound was called inactive.

Regarding `Cc1cccc(C=Nc2ccc3c(c2)oc2ccccc23)c1O`, the outcome was inactive.

Consider `CCc1cccc2c(C#N)cn(CC(=O)NCCOC)c12`, for which the compound was called inactive.

In the case of `C/C(=N\n1nnnc1Nc1ccccc1)c1ccc(N)cc1`, the outcome was inactive.

As for `Cc1ccc2c(c1)C(c1ccccc1)NCC(=O)N2` (configuration not stated), the outcome was inactive.

`Cc1cc(C)nc(NC(=O)Cc2cccs2)n1`: the outcome was inactive.

Take `Cc1cccc(OCC(=O)NNc2c3ccccc3nc3ccccc23)c1`: the compound was called inactive.

For the compound `COc1ccc(/C=C/C(=O)O)cc1COc1cccc(C)c1`, the compound was classed as inactive.

With `C=CCN=C(NC#N)SCc1ccccc1Cl`, the compound was called inactive.

As for `Cc1cc(C)c(NC(=O)COc2ccccc2C(=O)Nc2ccc3c(c2)oc2ccccc23)c(C)c1`, the outcome was inactive.

As to `O=C1Nc2ccccc2/C1=C/c1cnc[nH]1`, the outcome was inactive.

As to `Cc1ccccc1OCCCCCn1ccnc1`, the compound was classed as inactive.

On to `Cc1nn(-c2ccccc2)c2sc(-c3n[nH]c(=S)o3)cc12`, for which the call was inactive.

Take `COc1ccc(OC)c(S(=O)(=O)N2c3cc(F)ccc3CCC2C)c1` (configuration not stated): the result was inactive.

Consider `Cc1cccc(Sc2c([N+](=O)[O-])ncn2C)c1`, for which the result was inactive.

On to `Clc1ccc(OCCn2ccnc2)c2ccccc12`, for which the compound was called inactive.

For `Cc1ccc(C(=O)COC(=O)CNS(=O)(=O)c2ccccc2)cc1[N+](=O)[O-]`, the compound was classed as inactive.

As to `O=C1/C(=C/c2ccccc2)NC(=S)N1C(c1ccccc1)c1ccccc1`, the compound was classed as inactive.

With `Cc1cc(C(=O)NNC(=S)NC(=O)/C=C/c2ccccc2Cl)n[nH]1`, the compound was classed as inactive.

With `CN(c1ccccc1)S(=O)(=O)c1cc(C(=O)Nc2nc3ccccc3[nH]2)ccc1Cl`, the outcome was inactive.

On to `COC(=O)CSc1nnc(-c2ccco2)n1Cc1ccco1`, for which the outcome was inactive.

For `Cc1ccccc1Cn1c(=N)n(CC(=O)c2ccco2)c2ccccc21`, the compound was called inactive.

Regarding `NC(=O)c1oc2ccccc2c1NC(=O)CN1CCCCC1`, the compound was classed as inactive.

In the case of `O=C(CN1CCCCC1)Nc1cccc(Br)c1`, the call was inactive.

For `O=C(CSc1nnc2n(C3CCCCC3)c(=O)c3ccccc3n12)OC1CCCCC1`, the result was inactive.

`OC(COc1ccc2ccccc2c1Br)Cn1ccnc1` (configuration not stated): the compound was classed as inactive.

On to `COc1cc(C)ccc1OCCCOc1ccccc1Br`, for which the compound was called inactive.

`COc1cccc(NC(=O)Cn2c(=O)n(CCCC(=O)NCc3ccco3)c(=O)c3ccccc32)c1`: the call was inactive.

As to `Cc1ccc(N(CC(=O)N/N=C/c2ccco2)S(=O)(=O)c2ccccc2)cc1`, the compound was classed as inactive.

As for `CCCc1ccc(C(=O)CCC(=O)O)cc1`, the result was inactive.

`COc1cccc(C=NCCNC(=O)c2nonc2N)c1O`: the call was inactive.

With `Nc1nonc1C(=O)NCCN=Cc1cc(Cc2ccccc2)cc(Br)c1O`, the result was inactive.

Consider `Nc1nonc1-n1nnc(C(=O)N/N=C/c2ccc(Br)cc2)c1CSC1=NCCS1`, for which the outcome was inactive.

The record behind these values is PubChem BioAssay AID1981 (Southern Research Specialized Biocontainment Screening …, 2009).
